From PubChem BioAssay (NCI) come the findings set out here.

“And” between values parts separate entries of the source, which are not always exact repeats. Identical values can stand only once. About 83,000 compounds went through this panel and 20% of them were active in at least one assay; those are over-represented in the sample as a whole.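 Treatment: one concentration, 48 hours, 96-well format. Scoring: percent growth, with anything below 10 considered active.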 A number with no mark means an inactive call. The source made the active and inactive calls.

Some test systems named below: SK-MEL-2 melanoma; EKVX NSCLC; UO-31 renal; TK-10 renal; ACHN renal; CAKI-1 renal; A498 renal; CCRF-CEM leukemia; MOLT-4 leukemia.
Common to all, as to experiment: NCI-60 one-dose screen, 48 h (100 = growth as untreated, 0 = no growth, -100 = all killed)
Holding throughout (conditions): 10 µM unless noted

Turning to `CC1OS(=O)OC1C` (centres undefined), the growth with SK-MEL-2 melanoma is 91.4% and 111%; in the assay with EKVX NSCLC, 100%; in the assay with UO-31 renal, 96.1%; with TK-10 renal, 99.8% and 107%; in the assay on ACHN renal it was 91.9% and 103%; in the assay with CAKI-1 renal it was 96.7% and 89.1%. In addition, the growth in the assay on A498 renal is 101% and 105%; with CCRF-CEM leukemia it was 96.2%; in the assay with MOLT-4 leukemia, 81% and 113%.
For `Nc1ccc2ccc(NS(=O)(=O)N3CCCCC3)cc2c1`, the growth was 85.4% in the assay with SK-MEL-2 melanoma; 61.7% in the assay on EKVX NSCLC; 64.8% with UO-31 renal; 47.1% in the assay on TK-10 renal; 56.7% in the assay on ACHN renal; 43.4% with CAKI-1 renal. Besides, the growth in the assay on A498 renal was 29.3%; in the assay on CCRF-CEM leukemia it was 18.3%; in the assay with MOLT-4 leukemia, 18%.
`CCOP(C)(=O)/C(Cc1ccc(OC)c(OC)c1)=N\O` (centres undefined): the growth is 111% with SK-MEL-2 melanoma; 98.3% with EKVX NSCLC; 91.2% with UO-31 renal; 107% with TK-10 renal; 106% with ACHN renal; 103% in the assay on CAKI-1 renal. Further, the growth with A498 renal is 104%; in the assay with CCRF-CEM leukemia, 110%; in the assay on MOLT-4 leukemia it was 112%.
For the compound `O=C(O)/C=C/C=C/c1ccccc1`, the growth in the assay with SK-MEL-2 melanoma was 104% and 115%; with EKVX NSCLC, 100%; in the assay with TK-10 renal, 97.3% and 106%; with ACHN renal, 103% and 109%; in the assay on CAKI-1 renal it was 98.9% and 101%; with A498 renal, 73.4%. Besides, the growth was 102% and 95.1% with CCRF-CEM leukemia; 106% and 109% with MOLT-4 leukemia.
`COc1ccc(/C=N/NC(N)=S)cc1`: the growth with SK-MEL-2 melanoma was 97.5%; in the assay with EKVX NSCLC it was 64.1%; in the assay with UO-31 renal, 76.4%; in the assay with TK-10 renal it was 104%; with ACHN renal, 101%; in the assay with CAKI-1 renal, 93.3%. The growth is 73.4% in the assay on A498 renal, 69.1% in the assay on CCRF-CEM leukemia and 136% in the assay on MOLT-4 leukemia.
On to `CCCCCc1cc[n+](CC(=O)c2ccccc2)cc1`, for which the growth with SK-MEL-2 melanoma is 101% and 104%; in the assay on EKVX NSCLC it was 90.4%; with UO-31 renal, 85.6% and 91.3%; with TK-10 renal, 120% and 101%; in the assay with ACHN renal, 102%; with A498 renal, 87.5% and 85.7%. Also, the growth with CCRF-CEM leukemia is 92.2% and 99.4%; with MOLT-4 leukemia it was 104% and 109%.
As for `CCCC(=O)Oc1ccc(CC)cc1`, the growth in the assay with SK-MEL-2 melanoma was 107%; with EKVX NSCLC it was 99%; in the assay on UO-31 renal, 93.7%; in the assay on TK-10 renal, 97.2%; with ACHN renal, 107%; in the assay with CAKI-1 renal it was 96.1%. Besides, the growth is 78.1% with A498 renal, 107% with CCRF-CEM leukemia and 101% in the assay on MOLT-4 leukemia.
With `Cc1ccc2cccc([N+](=O)[O-])c2n1`, the growth with SK-MEL-2 melanoma is 104% and 111%; in the assay with EKVX NSCLC, 114%; in the assay on UO-31 renal it was 88.3% and 73.6%; in the assay on TK-10 renal, 109% and 111%; with ACHN renal, 105% and 96.9%; in the assay on CAKI-1 renal, 96.5% and 95.6%. Further, the growth in the assay with A498 renal was 117% and 109%; with CCRF-CEM leukemia it was 108% and 95.3%; with MOLT-4 leukemia, 88.5% and 89.3%.
On to `CCc1ccccc1-n1[nH]c(C)c(C=N)c1=O`, for which the growth was 106% in the assay with SK-MEL-2 melanoma; 104% in the assay with EKVX NSCLC; 103% in the assay with TK-10 renal; 97.3% in the assay with CAKI-1 renal; 112% with A498 renal; 102% in the assay on CCRF-CEM leukemia. Besides, the growth in the assay with MOLT-4 leukemia is 117%.
In the case of `CC(=O)Nc1cscc1NC(C)=O`, the growth is 139% in the assay with SK-MEL-2 melanoma; 73.2% in the assay on EKVX NSCLC; 93.3% in the assay on UO-31 renal; 97.8% in the assay with TK-10 renal; 96.3% in the assay with ACHN renal; 92.9% with A498 renal. The growth in the assay on CCRF-CEM leukemia is 89.2%; in the assay with MOLT-4 leukemia, 111%.
Take `CC(=O)C[n+]1ccccc1Sc1ccc(Cl)cc1`: the growth was 132% in the assay on SK-MEL-2 melanoma; 103% in the assay with EKVX NSCLC; 60.5% with UO-31 renal; 104% in the assay on TK-10 renal; 113% with ACHN renal; 90.9% in the assay with CAKI-1 renal. Further, the growth in the assay with A498 renal is 76.4%; with CCRF-CEM leukemia, -9.4% (active); in the assay on MOLT-4 leukemia it was 18.9%.
